Our source for the outcome and AC50 values is PubChem BioAssay (EPA / NIEHS).

Values joined by “and” are separate entries in the source; they are usually repeats but may differ in a detail not shown here. Identical values can stand only once. Results filed as inconclusive are left out. Active and inactive are the calls of the source. Rule for the calls: active = hit-call score of the fitted dose curve at least 0.9, where 1 is the maximum; inconclusive = response in the unintended direction; inactive = score below 0.9.

Test [1] concerns the target human Adrenergic, Alpha 2c Receptor (Adra2C), ADRA2C (gene 152) (UniProt P18825). The test is described as follows: NVS_GPCR_hAdra2C: NovaScreen (NVS) G Protein-Coupled Receptor Assay for human Adrenergic, Alpha 2c Receptor (Adra2C) (AID 2283259). Put shortly: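 Screened first in duplicate at 25 uM, with actives then run as concentration series. Membranes from Sf9 cells were exposed for 1 h, and displacement of radioligand was counted after filtration, using DMSO as baseline.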

The target of test [2] is Muscarinic acetylcholine receptor M1 (Homo sapiens) (UniProt P11229). Put plainly: NVS_GPCR_hM1: NovaScreen (NVS) G Protein-Coupled Receptor Assay for human Muscarinic, M1 Receptor (AID 2283270). Put shortly: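 Actives from a duplicate 25 uM single-point screen were retested in concentration series. Binding measured as displacement of a radioligand from CHO-derived receptor preparation, 1 h incubation, filtration and scintillation counting, analysed as signal loss against DMSO.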

For test [3], the target named is Type-1 angiotensin II receptor (Homo sapiens) (UniProt P30556). The test is described as follows: NVS_GPCR_hAT1: NovaScreen (NVS) G Protein-Coupled Receptor Assay for human Angiotensin II receptor type 1 (AT1) (AID 2283263). The gist of the method:
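Hits from a 25 uM duplicate screen (threshold e.g. 30% inhibition) were run in concentration-response with 50 uM top concentration. Displacement of specific radioligand from KAN-TS membrane preparations measured after 3 h by filter scintillation, DMSO as baseline.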

For test [4], the target named is D(1A) dopamine receptor (Homo sapiens) (UniProt P21728). Put plainly: NVS_GPCR_hDRD1: NovaScreen (NVS) G Protein-Coupled Receptor Assay for human Dopamine Receptor D1 (DRD1) (AID 2283269). The gist of the method: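 Cell-free radioligand binding to human DRD1 from HEK293 membranes, read 1 h after dosing by filter-based scintillation counting. Loss of signal versus DMSO baseline marks displacement. Primary screen at 25 uM single concentration in duplicate; actives followed up in concentration series.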

Test [5] concerns the target Muscarinic acetylcholine receptor M2 (Homo sapiens) (UniProt P08172). Put plainly: NVS_GPCR_hM2: NovaScreen (NVS) G Protein-Coupled Receptor Assay for human Muscarinic, M2 Receptor (AID 2283273). Put shortly: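 Filter-based radiodetection read bound radioligand 1 h after dosing CHO-derived membrane protein. Single-concentration duplicates (25 uM) first, then concentration-response for actives; signal loss versus DMSO scored.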

Test [6] concerns the target human Muscarinic, M4 Receptor, CHRM4 (gene 1132) (UniProt P08173). Put plainly: NVS_GPCR_hM4: NovaScreen (NVS) G Protein-Coupled Receptor Assay for human Muscarinic, M4 Receptor (AID 2283274). The gist of the method:
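Filter-based scintillation counting of radioligand bound to CHO-expressed human M4 preparations after 1 h; loss of signal fitted versus DMSO. Initial duplicate testing at 25 uM, concentration-response follow-up for actives.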

Test [7] addresses Beta-2 adrenergic receptor (Homo sapiens) (UniProt P07550). Put plainly: NVS_GPCR_hAdrb2: NovaScreen (NVS) G Protein-Coupled Receptor Assay for human Adrenergic, Beta 2 Receptor (Adrb2) (AID 2283261). Put shortly: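 Compounds screened in duplicate at 25 uM, then actives in concentration series. Human beta-2 receptor from CHO material, cell-free; radioligand displacement after 1 h measured by filtration and scintillation against DMSO baseline.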

Test [8] deals with human Adrenergic, Beta 1 Receptor (Adrb1), ADRB1 (gene 153) (UniProt P08588). The test is described as follows: NVS_GPCR_hAdrb1: NovaScreen (NVS) G Protein-Coupled Receptor Assay for human Adrenergic, Beta 1 Receptor (Adrb1) (AID 2283258). Put shortly: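 Membranes/protein extracted from human neuroepithelioma cells, radioligand competition binding read by filtration and scintillation 2 h post-dose. Single 25 uM duplicate screen, then concentration-response follow-up; DMSO as negative control.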

Test [9] addresses human Dopamine Receptor D2 (DRD2), DRD2 (gene 1813) (UniProt P14416). The test is described as follows: NVS_GPCR_hDRD2s: NovaScreen (NVS) G Protein-Coupled Receptor Assay for human Dopamine Receptor D2 (DRD2) (AID 2283266). Put shortly:
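Test compound (25 uM, duplicate in the primary screen; concentration series at follow-up) competed with radioligand for human DRD2 in CHO-derived membrane protein. Filter-based scintillation counting was done 1.5 hours after dosing, with loss of signal analysed against DMSO.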

The target in test [10] is human Leukotriene B4 Receptor 1 (LTB4-BLT1), LTB4R (gene 1241) (UniProt Q15722). The test is described as follows: NVS_GPCR_hLTB4_BLT1: NovaScreen (NVS) G Protein-Coupled Receptor Assay for human Leukotriene B4 Receptor 1 (LTB4-BLT1) (AID 2283271). The gist of the method:
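Cell-free human neutrophil receptor preparation, 1 h exposure, radioligand binding read by filter scintillation counting. Single 25 uM duplicate screen, then concentration series topping at 50 uM; binding loss scored against DMSO baseline.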

Test [11] has as its target Muscarinic acetylcholine receptor M3 (Homo sapiens) (UniProt P20309). The test is described as follows: NVS_GPCR_hM3: NovaScreen (NVS) G Protein-Coupled Receptor Assay for human Muscarinic, M3 Receptor (AID 2283272). Put shortly: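 Radioligand displacement binding on human M3 receptor in CHO-derived membranes, 1 h incubation, filter-based scintillation counting. Primary screen in duplicate at 25 uM; actives followed up in concentration series; loss of signal versus DMSO.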

For test [12], the target named is human Neurokinin, NK2 Receptor, TACR2 (gene 6865) (UniProt P21452). Put plainly: NVS_GPCR_hNK2: NovaScreen (NVS) G Protein-Coupled Receptor Assay for human Neurokinin, NK2 Receptor (AID 2283278).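 Note: actives reduce bound radioligand signal relative to DMSO baseline.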 Put shortly: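 CHO-derived membrane protein, radioligand displacement, filter scintillation read at 4 h post-dose. Single-point 25 uM in duplicate, then concentration series for actives; DMSO as negative control.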

For test [13], the target named is human Neurotensin Receptor (NTS), NTSR1 (gene 4923) (UniProt P30989). The test is described as follows: NVS_GPCR_hNTS: NovaScreen (NVS) G Protein-Coupled Receptor Assay for human Neurotensin Receptor (NTS) (AID 2283279). The gist of the method: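 Compounds competed with a radiolabelled ligand for binding to CHO-derived human neurotensin receptor; bound signal counted after filtration, 1 h. Screened first at a single concentration of 25 uM in duplicate, then concentration series to 50 uM maximum for actives.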

For test [14], the target named is human Histamine 1 Receptor (H1), HRH1 (gene 3269) (UniProt P35367). The test is described as follows: NVS_GPCR_hH1: NovaScreen (NVS) G Protein-Coupled Receptor Assay for human Histamine 1 Receptor (H1) (AID 2283268). Put shortly:
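Filter-based scintillation detection of radioligand binding to human H1, 1 h incubation; chemicals screened in duplicate at 25 uM, then concentration-response; signal loss relative to DMSO taken as activity.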

The target in test [15] is human Neuropeptide Receptor Y1 (NPY1), NPY1R (gene 4886) (UniProt P25929). Put plainly: NVS_GPCR_hNPY1: NovaScreen (NVS) G Protein-Coupled Receptor Assay for human Neuropeptide Receptor Y1 (NPY1) (AID 2283276). Put shortly:
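Displacement of specific radioligand from NPY1 receptor of SK-N-MC origin, read by filtration and scintillation after 1 h. Compounds first tested at 25 uM in duplicate, then actives in concentration series; signal loss relative to DMSO.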

The target in test [16] is human Dopamine Receptor D4.4 (DRD4.4), DRD4 (gene 1815) (UniProt P21917). Put plainly: NVS_GPCR_hDRD4.4: NovaScreen (NVS) G Protein-Coupled Receptor Assay for human Dopamine Receptor D4.4 (DRD4.4) (AID 2283264). The gist of the method:
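Filter-binding assay with a tritiated or iodinated ligand, cell-free receptor prepared from CHO, 1 hour. Loss of bound radioactivity versus DMSO; single 25 uM duplicate screen, then concentration-response for actives.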

The target of test [17] is human Endothelin Receptor Type B (ETB), EDNRB (gene 1910) (UniProt P24530). The test is described as follows: NVS_GPCR_hETB: NovaScreen (NVS) G Protein-Coupled Receptor Assay for human Endothelin Receptor Type B (ETB) (AID 2283267). Put shortly:
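Filter-based scintillation readout of radioligand displacement, 4 h, using membranes from human astrocytoma cells. Actives from a 25 uM duplicate screen were retested in concentration-response (top 50 uM) relative to DMSO baseline.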

human Neurotensin Receptor (NTS), NTSR1 (gene 4923), sequence (P30989 whole entry, looked up): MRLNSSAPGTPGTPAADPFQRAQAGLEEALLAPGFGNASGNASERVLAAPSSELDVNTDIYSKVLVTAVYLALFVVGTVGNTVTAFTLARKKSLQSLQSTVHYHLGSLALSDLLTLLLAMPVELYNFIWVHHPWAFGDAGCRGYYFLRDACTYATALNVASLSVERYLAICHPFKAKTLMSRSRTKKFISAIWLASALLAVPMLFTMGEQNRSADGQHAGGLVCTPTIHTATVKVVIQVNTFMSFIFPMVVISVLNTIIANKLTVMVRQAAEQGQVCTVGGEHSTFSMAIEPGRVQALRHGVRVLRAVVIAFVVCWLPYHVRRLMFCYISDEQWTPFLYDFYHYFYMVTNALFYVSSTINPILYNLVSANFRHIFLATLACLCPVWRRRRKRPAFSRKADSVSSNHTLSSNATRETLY
D(1A) dopamine receptor (Homo sapiens), sequence (P21728 whole entry, looked up): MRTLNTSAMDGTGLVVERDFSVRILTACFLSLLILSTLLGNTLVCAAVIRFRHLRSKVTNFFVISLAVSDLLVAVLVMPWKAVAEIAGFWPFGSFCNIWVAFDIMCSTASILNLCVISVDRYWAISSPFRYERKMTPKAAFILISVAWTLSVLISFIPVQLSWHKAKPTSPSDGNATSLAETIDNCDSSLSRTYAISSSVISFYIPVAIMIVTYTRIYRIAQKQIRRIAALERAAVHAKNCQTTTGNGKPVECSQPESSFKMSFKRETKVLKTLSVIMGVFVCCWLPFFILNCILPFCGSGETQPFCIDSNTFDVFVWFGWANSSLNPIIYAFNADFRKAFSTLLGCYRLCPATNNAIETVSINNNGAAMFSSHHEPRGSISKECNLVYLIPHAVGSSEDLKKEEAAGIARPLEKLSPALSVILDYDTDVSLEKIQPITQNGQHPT
Muscarinic acetylcholine receptor M1 (Homo sapiens), sequence (P11229 whole entry, looked up): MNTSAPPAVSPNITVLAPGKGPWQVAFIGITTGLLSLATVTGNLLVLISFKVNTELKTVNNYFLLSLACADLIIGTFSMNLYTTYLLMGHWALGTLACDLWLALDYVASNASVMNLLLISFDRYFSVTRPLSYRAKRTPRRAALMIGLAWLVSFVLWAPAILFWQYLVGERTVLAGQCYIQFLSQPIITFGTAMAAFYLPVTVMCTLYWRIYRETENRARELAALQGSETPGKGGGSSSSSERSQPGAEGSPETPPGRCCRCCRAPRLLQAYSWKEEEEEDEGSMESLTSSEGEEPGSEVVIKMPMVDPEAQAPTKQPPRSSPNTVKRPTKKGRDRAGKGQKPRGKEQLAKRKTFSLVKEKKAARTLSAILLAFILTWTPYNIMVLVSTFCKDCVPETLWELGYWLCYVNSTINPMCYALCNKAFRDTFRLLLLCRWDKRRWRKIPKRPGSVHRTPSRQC
human Leukotriene B4 Receptor 1 (LTB4-BLT1), LTB4R (gene 1241), sequence (Q15722 whole entry, looked up): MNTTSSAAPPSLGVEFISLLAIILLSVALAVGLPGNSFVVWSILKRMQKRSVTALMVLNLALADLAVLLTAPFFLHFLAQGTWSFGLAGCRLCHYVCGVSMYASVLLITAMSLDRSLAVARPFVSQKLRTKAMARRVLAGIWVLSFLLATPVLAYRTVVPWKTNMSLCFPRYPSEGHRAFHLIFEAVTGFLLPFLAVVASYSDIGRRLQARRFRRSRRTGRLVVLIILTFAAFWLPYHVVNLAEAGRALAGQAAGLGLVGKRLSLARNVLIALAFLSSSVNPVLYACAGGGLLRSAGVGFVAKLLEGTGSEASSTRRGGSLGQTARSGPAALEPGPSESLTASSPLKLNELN
human Adrenergic, Alpha 2c Receptor (Adra2C), ADRA2C (gene 152), sequence (P18825 whole entry, looked up): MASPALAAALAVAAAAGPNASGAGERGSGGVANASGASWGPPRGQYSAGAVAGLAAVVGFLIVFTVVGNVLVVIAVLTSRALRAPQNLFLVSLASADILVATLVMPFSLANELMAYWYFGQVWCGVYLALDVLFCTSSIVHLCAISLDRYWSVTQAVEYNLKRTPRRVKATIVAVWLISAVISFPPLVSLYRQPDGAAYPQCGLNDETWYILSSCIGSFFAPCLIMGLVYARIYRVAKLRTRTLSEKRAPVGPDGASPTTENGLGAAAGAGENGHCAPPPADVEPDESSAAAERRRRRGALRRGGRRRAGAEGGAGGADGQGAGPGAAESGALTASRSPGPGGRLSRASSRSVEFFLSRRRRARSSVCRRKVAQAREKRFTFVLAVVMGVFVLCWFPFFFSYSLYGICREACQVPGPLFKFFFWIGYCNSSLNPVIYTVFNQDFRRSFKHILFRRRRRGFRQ
human Adrenergic, Beta 1 Receptor (Adrb1), ADRB1 (gene 153), sequence (P08588 whole entry, looked up): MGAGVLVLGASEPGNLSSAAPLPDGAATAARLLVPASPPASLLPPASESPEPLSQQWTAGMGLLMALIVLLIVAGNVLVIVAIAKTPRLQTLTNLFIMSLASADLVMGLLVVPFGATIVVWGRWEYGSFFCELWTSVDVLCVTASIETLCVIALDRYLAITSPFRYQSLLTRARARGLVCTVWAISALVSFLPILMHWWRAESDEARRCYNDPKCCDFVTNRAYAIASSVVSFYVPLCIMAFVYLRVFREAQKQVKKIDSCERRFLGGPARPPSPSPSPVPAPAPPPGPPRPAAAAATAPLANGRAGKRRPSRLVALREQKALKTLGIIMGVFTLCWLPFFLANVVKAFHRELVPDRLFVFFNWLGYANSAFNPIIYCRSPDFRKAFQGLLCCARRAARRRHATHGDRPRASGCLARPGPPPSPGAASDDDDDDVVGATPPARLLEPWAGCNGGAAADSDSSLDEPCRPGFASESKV
human Dopamine Receptor D2 (DRD2), DRD2 (gene 1813), sequence (P14416 whole entry, looked up): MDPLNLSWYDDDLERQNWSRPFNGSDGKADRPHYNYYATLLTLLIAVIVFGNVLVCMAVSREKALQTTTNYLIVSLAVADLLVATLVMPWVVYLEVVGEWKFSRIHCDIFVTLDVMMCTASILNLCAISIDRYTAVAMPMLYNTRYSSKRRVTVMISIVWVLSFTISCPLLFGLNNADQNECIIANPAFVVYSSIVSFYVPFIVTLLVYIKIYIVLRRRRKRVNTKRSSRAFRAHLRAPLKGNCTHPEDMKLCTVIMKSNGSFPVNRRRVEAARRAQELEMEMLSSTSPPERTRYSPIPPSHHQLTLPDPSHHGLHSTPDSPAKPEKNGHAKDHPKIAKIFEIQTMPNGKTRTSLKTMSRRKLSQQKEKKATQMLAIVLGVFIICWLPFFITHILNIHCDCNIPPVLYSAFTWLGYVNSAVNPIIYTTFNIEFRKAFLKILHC
human Neuropeptide Receptor Y1 (NPY1), NPY1R (gene 4886), sequence (P25929 whole entry, looked up): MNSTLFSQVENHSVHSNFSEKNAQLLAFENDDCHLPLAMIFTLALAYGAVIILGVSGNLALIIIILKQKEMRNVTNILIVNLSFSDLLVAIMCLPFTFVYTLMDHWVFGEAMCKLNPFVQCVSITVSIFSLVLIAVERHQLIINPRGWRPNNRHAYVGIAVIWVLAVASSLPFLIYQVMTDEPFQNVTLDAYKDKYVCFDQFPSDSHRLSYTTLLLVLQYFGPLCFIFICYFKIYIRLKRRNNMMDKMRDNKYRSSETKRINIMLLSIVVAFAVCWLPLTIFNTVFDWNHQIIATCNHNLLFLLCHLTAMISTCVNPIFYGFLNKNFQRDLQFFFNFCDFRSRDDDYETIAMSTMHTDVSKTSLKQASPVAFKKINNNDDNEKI
human Neurokinin, NK2 Receptor, TACR2 (gene 6865), sequence (P21452 whole entry, looked up): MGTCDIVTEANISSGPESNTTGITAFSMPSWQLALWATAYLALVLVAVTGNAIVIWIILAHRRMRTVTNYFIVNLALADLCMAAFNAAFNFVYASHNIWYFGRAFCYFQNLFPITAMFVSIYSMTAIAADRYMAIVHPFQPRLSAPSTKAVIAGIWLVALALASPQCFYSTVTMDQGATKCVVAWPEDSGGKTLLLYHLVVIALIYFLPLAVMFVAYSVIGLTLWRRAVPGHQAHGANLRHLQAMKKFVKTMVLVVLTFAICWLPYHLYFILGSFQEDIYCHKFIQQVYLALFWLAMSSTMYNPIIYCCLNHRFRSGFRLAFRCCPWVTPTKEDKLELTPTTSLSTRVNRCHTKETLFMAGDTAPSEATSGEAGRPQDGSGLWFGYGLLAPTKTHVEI
human Muscarinic, M4 Receptor, CHRM4 (gene 1132), sequence (P08173 whole entry, looked up): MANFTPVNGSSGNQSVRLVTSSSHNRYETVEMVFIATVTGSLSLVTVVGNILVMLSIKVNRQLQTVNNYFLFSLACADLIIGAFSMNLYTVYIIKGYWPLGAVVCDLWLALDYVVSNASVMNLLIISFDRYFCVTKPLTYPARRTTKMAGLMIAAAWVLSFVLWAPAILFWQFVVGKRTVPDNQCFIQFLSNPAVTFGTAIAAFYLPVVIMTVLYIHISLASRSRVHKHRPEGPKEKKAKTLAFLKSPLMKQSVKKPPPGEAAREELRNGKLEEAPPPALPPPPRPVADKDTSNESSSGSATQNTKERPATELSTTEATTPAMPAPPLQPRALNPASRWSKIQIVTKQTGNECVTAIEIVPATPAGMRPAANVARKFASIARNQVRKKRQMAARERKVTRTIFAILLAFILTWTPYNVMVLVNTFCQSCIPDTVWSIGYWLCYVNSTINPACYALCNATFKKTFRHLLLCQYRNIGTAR
Muscarinic acetylcholine receptor M3 (Homo sapiens), sequence (P20309 whole entry, looked up): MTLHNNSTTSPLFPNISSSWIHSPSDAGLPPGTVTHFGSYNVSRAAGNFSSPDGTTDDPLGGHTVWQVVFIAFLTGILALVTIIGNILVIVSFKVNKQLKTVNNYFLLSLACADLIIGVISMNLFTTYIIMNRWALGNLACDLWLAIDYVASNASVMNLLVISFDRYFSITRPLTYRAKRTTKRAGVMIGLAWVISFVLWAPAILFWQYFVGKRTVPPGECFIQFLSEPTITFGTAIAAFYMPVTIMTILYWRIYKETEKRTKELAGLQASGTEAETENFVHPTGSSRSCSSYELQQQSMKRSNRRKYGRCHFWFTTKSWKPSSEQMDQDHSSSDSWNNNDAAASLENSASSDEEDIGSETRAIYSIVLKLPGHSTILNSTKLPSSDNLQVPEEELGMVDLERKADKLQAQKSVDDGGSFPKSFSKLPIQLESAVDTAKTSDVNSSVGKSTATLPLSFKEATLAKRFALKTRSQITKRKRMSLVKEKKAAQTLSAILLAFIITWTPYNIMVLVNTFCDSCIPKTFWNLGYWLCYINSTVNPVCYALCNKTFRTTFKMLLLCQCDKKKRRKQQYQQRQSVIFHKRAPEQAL

`CCOC(=O)[C@H](C)Oc1ccc(Oc2nc3ccc(Cl)cc3o2)cc1`: the result in [1] and in test [2] was inactive.

For the compound `CCCCCCC(C)OC(=O)COc1nc(F)c(Cl)c(N)c1Cl` (stereo unspecified), in test [3], the result was inactive. The half-maximal activity concentration (AC50) in test [4] is 25 µM (active).

As for `CC(=O)[C@H]1CC[C@H]2[C@@H]3CCC4=CC(=O)CC[C@]4(C)[C@H]3CC[C@]12C`, the outcome in test [5] and in [6] was inactive.

Regarding `COC(=O)c1ccccc1S(=O)(=O)NC(=O)Nc1nc(OC(F)F)cc(OC(F)F)n1`, in test [7], the call was inactive.

Turning to `Oc1ccc(C(c2ccc(O)cc2)C(Cl)(Cl)Cl)cc1`, the compound was called inactive in test [8], in test [7], in test [10], in test [11] and in test [12]. For the same compound, the half-maximal activity concentration (AC50) was 6.88 µM (active) in test [1]; 25 µM (active) in [9]; 6.83 µM (active) in test [4]; 6.79 µM (active) in [2]; 4.96 µM (active) in test [5]; 6.62 µM (active) in test [6].

For `CCCN(CCC)c1c([N+](=O)[O-])cc(C(F)(F)F)c(N)c1[N+](=O)[O-]`, the outcome in test [13] was inactive.

As to `C[C@]12CC[C@@H]3c4ccc(O)cc4C[C@@H](CCCCCCCCCS(=O)CCCC(F)(F)C(F)(F)F)[C@H]3[C@@H]1CC[C@@H]2O` (stereo partly specified), the compound was classed as inactive in [11].

For the compound `N#CSCSc1nc2ccccc2s1`, the half-maximal activity concentration (AC50) is 9.3 µM (active) in test [3]; 14.8 µM (active) and 16.7 µM (active) in test [4].

As to `S=C([S-])NCCNC(=S)[S-].[Mn+2]`, the compound was classed as inactive in [9], in test [14] and in test [13]. Besides, the AC50 in test [15] is 13.3 µM (active).

Consider `COC(=O)c1ccc(CNS(C)(=O)=O)cc1S(=O)(=O)NC(=O)Nc1nc(OC)cc(OC)n1`, for which the outcome in [13] was inactive.

Turning to `Cc1nn(C)c(Oc2ccccc2)c1C=NOCc1ccc(C(=O)OC(C)(C)C)cc1`, the compound was called inactive in test [15] and in test [12].

Regarding `O=C(c1ccc(O)cc1O)c1ccc(O)cc1O`, in [16], the compound was called inactive.

As for `CC(C)CCCCCCc1ccc(O)cc1`, the concentration at half-maximal activity (AC50) in [8] is 38 µM (active); in test [4], 25 µM (active).

Turning to `C#C[C@]1(O)CC[C@H]2[C@@H]3CCC4=CC(=O)CC[C@@H]4[C@H]3CC[C@@]21CC`, the outcome in test [17] was inactive.

For `COC(=O)c1ccccc1C(=O)O`, the compound was called inactive in test [13].

On to `CCOC(=O)NCCOc1ccc(Oc2ccccc2)cc1`, for which, in test [2], the call was inactive.

Regarding `O=C(O)C1(C(=O)Nc2ccc(Cl)cc2Cl)CC1`, the compound was classed as inactive in [10].

The term AC50 denotes the concentration giving half of the maximal activity seen.
